High-throughput results from PubChem.
NS1 function inh – blocks influenza NS1 protein function; Potency, µM (titrated, usually from 46.1 µM), inactives show at the top dose activity, positive = more growth; 270,000 compounds, 0.4% hits; calls by dose curve; note: actives are rising curves; nearly all actives have a fitted effect of over 50% in size
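OD600 was taken as the measure of yeast growth restored by compound in an NS1-expressing S. cerevisiae strain. Cells had been washed out of glucose medium and diluted 1:100 into galactose -URA medium, pH 6.0.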
VACV Venus inh – vaccinia inhibition (Venus reporter); AID 720580; 330,000 compounds, 0.46% hits; Potency, µM (highest dose often 36.5 µM), without a hit: at the highest dose activity change, negative = inhibition, most hits filed as inhibitors; Vaccinia virus Venus reporter expression, fluorescence; calls by dose curve; tested in A549 cells; note: % is set by controls: 0 for no effect and ±100 for the full control effect; nearly all actives have a fitted effect of over 30% in size
Pf growth 96h – P. falciparum growth inhibition at 96 hours; P. falciparum luciferase reporter growth, 96 h; Potency, µM (series often up to 28.7 µM), inactives show at the highest dose activity change, negative = inhibition, actives largely listed as inhibitors; 320,000 compounds, 6.9% hits; AID 504834; note: % is set by controls: 0 for no effect and ±100 for the full control effect
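P. falciparum expressing integrated firefly luciferase, in erythrocytes at 2% hematocrit, 0.05% parasitemia, incubated with compounds 96 h at 37 C, 5% CO2. Growth inhibition read as loss of luminescence; two-generation exposure targets delayed-death apicoplast inhibitors.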
Pf growth 48h – inhibits P. falciparum growth in the first generation, 48 h; Potency, µM (titrated, usually from 28.7 µM), for the others: at the top dose activity change, negative = inhibition, usual class: inhibitors; AID 504832; 310,000 compounds, 5.9% hits; P. falciparum luciferase growth in erythrocytes, 48 h; note: % is set by controls: 0 for no effect and ±100 for the full control effect
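Compounds are pin-transferred into medium, infected erythrocytes (2% hematocrit, 0.1% parasitemia final) are added, and plates sit one parasite generation at 37 C in 5% CO2. Detection reagent is then added and luminescence measured.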
Vaccinia mCherry – vaccinia inhibition (mCherry reporter). Vaccinia virus mCherry reporter infection, fluorescence. Potency, µM (doses to about 36.5 µM), without a hit: at the highest dose activity change, negative = inhibition, usual class: inhibitors. 310,000 compounds, 0.63% hits; calls by dose curve; tested in A549 cells; note: % is set by controls: 0 for no effect and ±100 for the full control effect; nearly all actives have a fitted effect of over 35% in size
HCV inh – inhibitors of hepatitis C virus infection; Potency, µM (titrated, usually from 41.8 µM), inactives show at the top dose activity change, negative = inhibition, usual class: inhibitors; Huh7.5.1 HCVcc-Cre infection, luciferase reporter, 44 h; 340,000 compounds, 3.4% hits; note: % is set by controls: 0 for no effect and ±100 for the full control effect
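Infectious HCV cell culture screen: compound-treated cells (1,000/well, pre-plated 4 h) are infected with HCVcc-Cre at roughly 0.5 moi and grown 44 h. Infection is quantified by luciferase signal after 15 min substrate incubation at room temperature.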
An asterisk follows results filed as active; i = inactive; ? = inconclusive; / = no result given; [ ] = another dose, or the depositor's remark. In the library only some 11% were active in any assay of this set; here they are far more common. Unless noted, calls come from the whole dose curve; as a rule, active = well fitted inhibition curve with a large enough effect; inconclusive = small, poorly fitted or top-dose-only effect, or another doubt; inactive = no such curve, though single readings can be large or run the other way. Potency is the fitted concentration of half-maximal effect.

SMILES	NS1 function inh	VACV Venus inh	Pf growth 96h	Pf growth 48h	Vaccinia mCherry	HCV inh
OCc1cc(CO)c(O)c(CCc2ccccc2)n1	3.5%	-5.7%	4.65µM*	/	-14.8%	8.3%
Cc1c(Cl)cccc1-c1ccc(/C=N/n2cnnc2)o1	-79.2%	-18.0%	8.28µM*	/	-6.8%	5.7%
CC(=O)Nc1ccc(S(=O)(=O)NCCNc2ccccc2[N+](=O)[O-])cc1	/	/	-8.0%	10.1%	/	6.3%
O=C(O)CCC(=O)Nc1ccccc1Oc1ccccc1	-0.7%	0.2%	-3.5%	3.8%	11.3%	17.7%
CC(=O)c1ccccc1-c1csc2ncnc(Sc3nnnn3C)c12	/	/	4.15µM*	11.7µM*	/	/
CSc1cccc(NC(=O)c2nnn(Cc3ccccc3)c2N)c1	-11.2%	/	16.6%	9.28µM*	/	?
CC1CCN(C(=O)C2CCCN(c3ncnc4c3nc3n4CCCCC3)C2)CC1 (stereo not given)	-24.1%	1.8%	9.28µM*	-21.7%	?	?
O=C(O)CN1CCN(Cc2ccc(F)cc2Cl)C1=O	?	/	8.28µM*	?	/	15.3%
Cn1nnnc1Sc1ncnc2scc(-c3cc4ccccc4o3)c12	/	/	?	4.15µM*	/	/
COc1ccc(N2CCN(C(=O)CCCCn3c(=O)[nH]c4ccsc4c3=O)CC2)cc1	/	6.8%	14.1%	0.0%	-16.4%	-2.0%
COc1ccc(N2C(=O)[C@@H]3C[C@H]2CN3Cc2cccn2-c2nccs2)cc1Cl	/	-15.9%	/	/	-5.3%	/
C=C(C)C1Cc2c(C)nn(-c3nc(C)cc(C)n3)c2C1 (stereo not given)	-102.1%	-22.3%	13.1µM*	?	/	?
CCn1cc(C(=O)NC(C)C)c(=O)c2cc(F)c(N3CCN(C(=O)c4ccco4)CC3)cc21	-1.9%	-21.5%	5.86µM*	5.22µM*	-28.2%	?
CCN1CCN(C(=S)NC(CC(=O)c2ccccc2)c2ccccc2)CC1 (stereo not given)	-6.8%	-9.5%	?	-7.4%	i	5.1%
COc1ccc(NS(=O)(=O)c2cccc(C(=O)N/N=C/c3cn(-c4ccccc4)nc3-c3ccc(OC)cc3)c2)cc1	1.2%	/	?	2.33µM*	/	-16.4%
CCN1C(=NCc2cc(OC)c(OC)c(OC)c2)N[C@@H](c2ccccc2)[C@H](C(=O)OC)[C@H]1C	?	/	?	-5.5%	/	/
COc1cccc(-c2nn(C)c3sc(C(=O)NCCc4ccc(Cl)cc4)cc23)c1	/	-11.9%	/	/	-16.9%	/
CCOC(=O)/C=C/C(=O)Nc1ccc(S(=O)(=O)Nc2cc(OC)nc(OC)n2)cc1	/	-4.0%	/	/	i	/
O=C(NNc1ccccc1)c1ccccc1	/	-17.1%	/	/	-10.5%	-2.3%
CCOC(=O)CNC(=O)CSc1nc(C)cc(C)c1C#N	?	-12.1%	/	/	-14.7%	2.3%
CNCCc1c[nH]c2ccccc12	4.7%	-5.2%	34.3%	28.0%	i	10.3%
CCOC(=O)c1ccc(NC(=S)NCCCN2CCCC2=O)cc1	5.9%	-15.3%	2.62µM*	44.0%	-8.2%	?
COc1ccc(NC(=O)Cc2csc(NC(=O)Nc3ccccc3OC)n2)cc1	/	-20.7%	/	/	-9.5%	/
Cc1ccc(NC(=O)[C@@H]2CCCN2C(=O)[C@@H]2Cc3ccccc3CN2)c(C)c1	-19.6%	/	60.1%	-13.8%	/	-1.8%
CC(=O)Nc1cc(C(F)(F)F)ccc1N1CCOCC1	20.6%	/	/	11.2%	/	23.4%
SMILES	NS1 function inh	VACV Venus inh	Pf growth 96h	Pf growth 48h	Vaccinia mCherry	HCV inh
c1ccc(Cc2nnc(SCc3nc(-c4cccs4)no3)n2-c2ccccc2)cc1	/	-3.8%	/	/	-6.8%	/
O=C(/C=C/c1cccs1)Nc1ccc([N+](=O)[O-])cc1	-7.3%	-16.1%	255.6%	77.8%	-5.9%	6.8%
Cc1nc(N2CCN(S(=O)(=O)c3ccccc3C#N)CC2)c2c(-c3ccccc3)csc2n1	/	/	?	10.4µM*	/	8.91µM*
COc1ccc(C)cc1S(=O)(=O)N(C)CC(=O)NC1CCCC1	8.9%	-5.3%	?	-13.6%	-0.2%	-11.0%
COc1ccc(/C=C2\Oc3ccccc3C2=O)cc1	/	-16.7%	/	/	-3.4%	?
Cc1cccc(NC(=O)c2cc([N+](=O)[O-])ccc2Cl)c1O	-10.4%	-7.8%	-15.8%	?	-5.8%	-22.9%
CCOC(=O)CNC(=S)N(Cc1cccs1)C1CCCCC1	4.3%	1.2%	7.38µM*	16.9%	-12.0%	1.3%
CN(C)c1ccc(N=Nc2ccccc2C(=O)O)cc1	/	-23.4%	/	/	?	/
COCCN(Cc1ccco1)C(=O)C1CCCN(c2ncnc3c2nc2n3CCCCC2)C1 (stereo not given)	-5.0%	-17.1%	4.15µM*	?	-14.3%	6.9%
CCOC(=O)c1cc(C)sc1NC(=O)CSc1nnnn1C	0.0%	-9.3%	1.65µM*	-13.0%	-3.1%	/
COc1ccc(NC(=O)Nc2ccc(OCC(=O)N3CCOCC3)cc2)cc1OC	-41.2%	-8.3%	73.3%	22.8%	-4.4%	6.9%
O=C(c1ccccc1)c1nn(-c2ccccc2)c(=O)cc1C(F)(F)F	-1.0%	-27.1%	0.0%	90.8%	/	?
C=CCNc1nnc(Sc2ncccc2[N+](=O)[O-])s1	5.3%	?	-5.7%	-21.8%	10µM*	-17.5%
COc1ccc(CSC(=N)N)cc1[N+](=O)[O-]	3.0%	-8.7%	1.7%	/	/	?
Cc1ccc(N2CC(C(=O)Nc3nnc(C)s3)CC2=O)cc1 (stereo not given)	-12.6%	-15.6%	?	8.1%	i	12.3%
Cc1[nH]c2ccccc2c1SCc1nnc(SCc2ccccc2)n1C	-0.6%	?	?	?	-14.5%	-1.4%
COc1ccc(C2=NN(C(=O)CCC(=O)O)C(c3ccc(F)cc3)C2)cc1 (stereo not given)	20.0%	-6.7%	14.7µM*	-25.2%	i	-0.6%
CCCN(CC(=O)Nc1ccc(F)c(F)c1F)C(=O)Cc1ccc(S(=O)(=O)N2CCOCC2)s1	/	/	?	11.7µM*	/	?
CCOc1ccc(CNC(=O)CCCn2ccc3cc(S(=O)(=O)N4CCCC4)ccc32)cc1	4.1%	/	0.0%	?	/	?
CCOC(=O)C1C(=O)C=C(c2ccc(C)cc2)CC1c1cccc([N+](=O)[O-])c1 (stereo not given)	?	-20.7%	6.57µM*	?	-26.7%	?
